Experimental data as given in PubChem BioAssay AID1159580 (chemical genetic matrix, 2015).
The whole screen tested about 5,500 compounds, of which about 2,000 (36%) were called active. Another 18% or so got no clear call; they are omitted. Rule as the data show it: active = normalized growth mostly below about 0.91 (no sharp cut-off); inconclusive = no clear call, values can overlap the other calls; inactive = mostly above about 0.92. The list shows a part of the results.

Test: chemical genetic growth profiling, strain panel (AID 1159580);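 also: tested at 20 µM; growth read once vehicle control cultures reached saturation at 30 °C; 1 = growth at the plate median or of vehicle wells; lower values mean less growth of the strain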
Conditions: S. cerevisiae deletion strains, growth OD
[1] = locus YDL101C, strain DUN1, hits give low values
[2] = locus YHR030C, strain SLT2, hits give low values

Measured: normalized growth

COc1cccc(C2C3=C(CC(C)(C)CC3=O)OC3=C2C(=O)CC(C)(C)C3)c1O
inactive: locus YAL013W, strain DEP1, hits give low values 1 | locus YBR229C, strain ROT2, hits give low values 0.987 | locus YCL061C, strain MRC1, hits give low values 1.02 | [1] 1.01 | locus YDL134C, strain PPH21, hits give low values 0.978 | locus YDR150W, strain NUM1, hits give low values 1.04 | locus YEL061C, strain CIN8, hits give low values 0.965 | locus YGR078C, strain PAC10, hits give low values 1 | [2] 1.08 | locus YHR087W, strain rtc3, hits give low values 0.958 | locus YJR043C, strain POL32, hits give low values 1.03 | locus YJR075W, strain HOC1, hits give low values 1 | locus YKL190W, strain CNB1, hits give low values 0.988 | locus YLR039C, strain RIC1, hits give low values 1.08 | locus YLR058C, strain SHM2 (second series), hits give low values 0.991 | locus YLR085C, strain ARP6, hits give low values 0.977 | locus YLR262C, strain YPT6, hits give low values 1.04 | locus YML094W, strain GIM5, hits give low values 1.01 | locus YMR219W, strain ESC1, hits give low values 1 | locus YMR263W, strain SAP30, hits give low values 0.999 | locus YMR307W, strain GAS1, hits give low values 0.876 | locus YNL128W, strain TEP1, hits give low values 0.983 | locus YNL153C, strain GIM3, hits give low values 1 | locus YNL298W, strain CLA4 (second series), hits give low values 0.927 | locus YNL322C, strain KRE1, hits give low values 0.993 | locus YNR030W, strain Alg12, hits give low values 0.977 | locus YOL006C, strain TOP1, hits give low values 0.947 | locus YPL055C, strain LGE1, hits give low values 1 | locus YPL241C, strain CIN2, hits give low values 1.01 | locus YPR135W, strain CTF4, hits give low values 0.976

COC(=O)C1=C(C)NC(C)=C(C(=O)OC)C1c1ccc(Cl)cc1Cl
inactive: locus YAR019C, strain CDC15, hits give low values 0.973 | locus YBL105C, strain PKC1, hits give low values 0.976 | locus YBR135W, strain CKS1, hits give low values 0.971 | locus YBR136W, strain MEC1, hits give low values 0.976 | locus YBR160W, strain CDC28, hits give low values 0.981 | locus YDL017W, strain CDC7, hits give low values 0.979 | locus YDL028C, strain MPS1, hits give low values 0.977 | [1] 0.973 | locus YDL108W, strain KIN28, hits give low values 0.967 | locus YDL132W, strain cdc53, hits give low values 0.967 | locus YDL214C, strain PRR2, hits give low values 0.917 | locus YDR052C, strain DBF4, hits give low values 0.986 | locus YDR054C, strain cdc34, hits give low values 0.967 | locus YDR226W, strain ADK1, hits give low values 0.972 | locus YDR477W, strain SNF1, hits give low values 0.909 | locus YER123W, strain YCK3, hits give low values 0.887 | locus YER133W, strain GLC7, hits give low values 0.889 | locus YFL009W, strain cdc4, hits give low values 0.968 | locus YFL029C, strain CAK1, hits give low values 0.969 | locus YFR003C, strain YPI1, hits give low values 0.98 | locus YFR019W, strain FAB1, hits give low values 0.949 | locus YFR028C, strain CDC14, hits give low values 0.974 | locus YGR040W, strain KSS1, hits give low values 0.914 | locus YGR052W, strain FMP48, hits give low values 0.989 | locus YGR092W, strain DBF2, hits give low values 0.88 | [2] 0.99 | locus YHR079C, strain IRE1, hits give low values 0.963 | locus YHR082C, strain KSP1, hits give low values 0.97 | locus YHR205W, strain SCH9, hits give low values 0.943 | locus YIL147C, strain SLN1, hits give low values 0.961 | locus YJL095W, strain BCK1, hits give low values 0.961 | locus YJL128C, strain PBS2, hits give low values 0.98 | locus YJL157C, strain FAR1, hits give low values 0.928 | locus YJR016C, strain ILV3, hits give low values 0.972 | locus YJR066W, strain TOR1 (second series), hits give low values 0.908 | locus YJR066W, strain TOR1, hits give low values 0.999 | locus YKL048C, strain ELM1, hits give low values 0.949 | locus YKL067W, strain YNK1, hits give low values 0.947 | locus YKL101W, strain HSL1, hits give low values 0.936 | locus YKL193C, strain SDS22, hits give low values 0.978 | locus YKL203C, strain TOR2, hits give low values 0.975 | locus YLR113W, strain HOG1, hits give low values 0.912 | locus YLR133W, strain CKI1, hits give low values 0.956 | locus YLR403W, strain SFP1, hits give low values 0.88 | locus YML070W, strain DAK1, hits give low values 0.911 | locus YMR001C, strain CDC5, hits give low values 0.972 | locus YMR205C, strain PFK2 (second series), hits give low values 0.956 | locus YMR277W, strain FCP1, hits give low values 0.978 | locus YNL006W, strain LST8, hits give low values 0.973 | locus YNL020C, strain ARK1, hits give low values 0.94 | locus YNL161W, strain CBK1, hits give low values 0.987 | locus YNL183C, strain NPR1, hits give low values 0.985 | locus YNL207W, strain RIO2, hits give low values 0.973 | locus YNL222W, strain SSU72, hits give low values 0.973 | locus YNL307C, strain MCK1 (second series), hits give low values 0.947 | locus YOL078W, strain AVO1, hits give low values 0.991 | locus YOL136C, strain PFK27, hits give low values 0.918 | locus YOR061W, strain CKA2, hits give low values 0.93 | locus YOR119C, strain RIO1, hits give low values 0.945 | locus YOR231W, strain MKK1, hits give low values 0.933 | locus YOR329C, strain SCD5, hits give low values 0.984 | locus YPL031C, strain PHO85, hits give low values 0.884 | locus YPL153C, strain RAD53, hits give low values 0.866 | locus YPL204W, strain HRR25, hits give low values 0.898 | locus YPL209C, strain IPL1, hits give low values 0.985 | locus YPL256C, strain CLN2, hits give low values 0.971 | locus YPR025C, strain CCL1, hits give low values 0.979 | locus YPR106W, strain ISR1, hits give low values 0.975 | locus YPR111W, strain DBF20, hits give low values 0.975 | strain NNK1, hits give low values 0.977 | strain TSCII, hits give low values 0.968
